Data on 13 compounds can be found in PubChem BioAssay (NCI).

Holding throughout (assay): NCI-60 one-dose screen, 48 h (100 = growth as untreated, 0 = no growth, -100 = all killed)
What all share (settings): 10 µM unless noted

Assay [1] deals with HCT-15 colon.
The test system of assay [2] is HT29 colon.
The subject of assay [3] is SNB-75 CNS.
The subject of assay [4] is SNB-19 CNS.
For assay [5], the system named is U251 CNS.
Assay [6] has as its system PC-3 prostate.
Assay [7] relates to SK-MEL-5 melanoma.
In assay [8] the test system is UACC-62 melanoma.
For assay [9], the system named is LOX IMVI melanoma.
In assay [10] the test system is SK-MEL-28 melanoma.

SMILES strings stand for the structures. Compounds without any hit were thinned out: in the full panel of roughly 83,000, 20% have a hit.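 Each cell line was grown in a 96-well plate and treated with one concentration of compound for 48 hours. Values below 10 were considered active.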 Unmarked numbers belong to inactive results. Activity calls are given as the source filed them.

With `O=c1[nH]c2c(ccc3cnccc32)c2c1CCC2`, the growth in [1] is 1.99% (active); in assay [2] it was 7.54% (active); in assay [3] it was -33.4% (active); in assay [4], 3.98% (active); in assay [5], 5.85% (active); in assay [6], 0.402% (active). For the same compound, the growth in [7] was -48.5% (active); in assay [8], -81.3% (active); in assay [9], 0.937% (active); in [10], -52.7% (active).

Take `COc1cccc(-c2nc(-c3ccc(NC(=O)C(C)C)cc3)[nH]c2-c2ccnc(Br)c2)c1`: the growth was 7.17% (active) in [1]; 23% in assay [2]; 10.5% in assay [3]; 44.6% in assay [4]; 32% in [5]; 18.7% in assay [6]. Besides, the growth was 6.14% (active) in assay [7], 37.1% in assay [8], 15.2% in assay [9] and 47% in [10].

As to `COC(=O)[C@H](C)NC(=O)NC(=O)NC(=O)CI`, the growth is 51.4% in [1]; 67.2% in [2]; 112% in assay [3]; 108% in [4]; 96.9% in assay [5]; 86.7% in [6]. Besides, the growth is 99.5% in [7], 41.2% in [8], -66.2% (active) in [9] and 48% in [10].

Take `CCN(CC)c1ccc(C2=NN(C(C)=O)C(c3cc(OC)c(OC)c(OC)c3)C2)cc1` (stereo not given): the growth in assay [1] is 12.8%; in assay [2] it was 8.86% (active); in assay [3], 17.8%; in assay [4], 40.1%; in assay [5] it was 18.7%; in [6], 20.4%. The growth is 23.4% in assay [7], 13.1% in assay [8], 31.5% in [9] and 51.8% in [10].

Consider `CCN(CC)CCNC(=O)c1cn2ncnc(Oc3ccc(NC(=O)Nc4ccc(Cl)c(C(F)(F)F)c4)cc3)c2c1C`, for which the growth is -65.2% (active) in [1]; -68.2% (active) in assay [2]; -27% (active) in assay [3]; -83.4% (active) in [4]; -78% (active) in [5]; -79.2% (active) in assay [6]. Moreover, the growth is -99% (active) in assay [7], -81.2% (active) in assay [8], -98.8% (active) in [9] and -89.9% (active) in assay [10].

`CCc1ccccc1-n1c(N)c(C#N)c(-c2ccc(Cl)cc2)c(C#N)c1=O`: the growth in assay [1] is 108%; in assay [2], 102%; in [3], 90.5%; in assay [4], 111%; in assay [5], 119%; in assay [6], 80.6%. In addition, the growth in assay [7] is 106%; in [8], 98.6%; in assay [9] it was 100%; in assay [10], 113%.

On to `COc1ccc2c(c1)C(C)Cc1c(ncnc1-n1c(C)nc3ccccc31)N2C` (stereo not given), for which the growth in assay [1] is 22.8%; in assay [2], 7.08% (active); in [3], -4.89% (active); in [4] it was 32.3%; in assay [5] it was 25.6%; in assay [6], 16.2%. The growth is 20% in [7], 23.3% in assay [8], 25.7% in [9] and 66.4% in assay [10].

As to `CCOC(=O)/C=C1\S/C(=N\Nc2ccc([N+](=O)[O-])cc2[N+](=O)[O-])N(Cc2ccccc2)C1=O`, the growth in [1] is 35.8%; in assay [2], 85.9%; in assay [3] it was 55.7%; in [4] it was 82.9%; in assay [5] it was 71.7%; in assay [6] it was 64.5%. Also, the growth in [7] is 96.8%; in [8] it was 74.1%; in assay [9], 86%; in assay [10], 98.6%.

On to `O=c1ccc(N=Nc2ccc([N+](=O)[O-])cc2)ccc1O`, for which the growth in assay [1] was 13.2%; in assay [2], 25.9%; in assay [3] it was 30.7%; in assay [4], 19%; in assay [5], 17.4%; in [6] it was 34.2%. Further, the growth in assay [7] is 9.1% (active); in assay [8], 15.2%; in [9] it was 3.95% (active); in assay [10], 41.1%.

On to `OC(c1ccccc1)C(NC(Cc1ccccc1)c1ccccc1)c1ccccc1` (stereo not given), for which the growth in assay [1] is 89.2%; in [2], 71.3%; in assay [3], 90.9%; in assay [4] it was 87.6%; in assay [5], 86.4%; in assay [6] it was 80.5%. The growth in [7] is 94.6%; in assay [8], 69.4%; in assay [9], 89.2%; in assay [10] it was 97.8%.

As to `COc1ccc(/C=C/c2c(C(=O)/C=C/c3ccc(Cl)cc3)c(C)nc3ccccc23)cc1`, the growth is -0.536% (active) in assay [1]; 13.6% in assay [2]; 50.6% in assay [3]; 25% in assay [4]; 19.4% in assay [5]; 29.2% in [6]. Besides, the growth in assay [7] was 39.2%; in assay [8], 33.7%; in assay [9] it was -62.2% (active); in assay [10], 23.8%.

`O=C(Nn1c(NCC(=O)N2c3ccccc3Sc3ccccc32)nnc1-c1ccc(O)cc1)c1ccccc1`: the growth in [1] is 98%; in assay [2] it was 103%; in assay [3] it was 102%; in [4] it was 107%; in assay [5], 103%; in [6], 90.7%. For the same compound, the growth in assay [7] was 107%; in assay [8], 98.9%; in [9], 90.8%; in [10], 115%.

In the case of `CNCCCC12CCC(c3ccccc31)c1ccccc12`, the growth was 95.4% in [1]; 60.4% in assay [2]; 60.2% in assay [3]; 91.5% in assay [4]; 81.1% in assay [5]; 71.9% in assay [6]. The growth in assay [7] is 75.3%; in assay [8] it was 90.9%; in assay [9], 79.6%; in assay [10] it was 87.4%.
